Data from PubChem BioAssay AID1117283 (Broad Institute, 2014).
Measured potencies and affinities stand elsewhere. Calls of active or inactive are those of the source.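 The calls were made as follows: active = fluorescent signal decreased by at least 40%; inconclusive = no clear call, values can overlap the other calls; inactive = the rest, including activity opposite to the expected direction.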

Assay: fibronectin fibrillogenesis inhibitors in fibroblasts, dose response, AH1F cells, Alexa488-fibronectin fluorescence, cherry-pick, set 2 (AID 1117283);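 also: AH1F fibroblasts given Alexa488-labelled fibronectin at 24 nM final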

Structure (SMILES): C=C1C(=O)O[C@@H]2C[C@@H](C)[C@@H]3C=CC(=O)[C@@]3(C)[C@@H](O)[C@H]12
- outcome: inactive
